# Only some compounds are listed: those with a hit (about 2.4% of all), similar ones and a draw of the others.
# Pol beta inh – DNA polymerase beta (human) inhibition. Pol beta primer extension/strand displacement, fluorescence kinetic. Potency, µM (titrated, usually from 114 µM), for inactives: at the highest dose activity change, negative = inhibition, most hits filed as inhibitors. 340,000 tested, 1.3% active. AID 485314; further: on the % scale 0 is the no-effect control and ±100 the full control effect
#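 Pol beta (10 nM) and compounds were preincubated 15 min at room temperature, then 50 nM substrate (final) started primer extension/strand displacement. Reads were taken at 0 and 10 min; concentration-response data were fitted to a four-parameter Hill equation.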
# POLI inh – inhibitors of human DNA polymerase iota; Q9UNA4; Pol iota fluorescent replication assay, 10 min; Potency, µM (highest dose often 115 µM), without a hit: at the top dose activity, negative = inhibition, actives largely listed as inhibitors; 390,000 tested, 1% active
#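 Fluorescent replication assay read twice, at 0 min and 10 min after adding 50 nM (final) substrate. Enzyme (10 nM) and compounds were first incubated 15 min at room temperature; enzyme-free buffer wells were negative controls.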
# FEN1 inh – inhibitors of human flap endonuclease 1. P39748. Recombinant FEN1 flap cleavage, fluorescence, 15 min. Potency, µM (series often up to 114 µM), inactives show at the top dose activity change, negative = inhibition, usual class: inhibitors. 390,000 tested, 0.35% active. AID 588795; further: on the % scale 0 is the no-effect control and ±100 the full control effect; nearly all actives have a fitted effect of over 65% in size
#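 Quantitative HTS format: each compound was titrated, incubated with 10 nM nuclease for 15 min at room temperature, then challenged with flap substrate at 50 nM final. Signal change over 15 min gave concentration–effect curves.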
# WRN inhibitor – WRN helicase (human) inhibition; Potency, µM (doses to about 114 µM), without a hit: top-dose activity change, negative = inhibition, most hits filed as inhibitors; 360,000 tested, 0.46% active; WRN helicase unwinding, fluorescent forked duplex, kinetic; further: on the % scale 0 is the no-effect control and ±100 the full control effect; nearly all actives have a fitted effect of over 55% in size
#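 WRN at 20 nM final preincubated with compound 15 min at room temperature; reaction started with 100 nM fluorophore/quencher forked duplex oligonucleotide and 2 mM ATP final. Unwinding followed kinetically by red fluorescence (ex 525, em 598 nm).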
# Pol kappa inh – inhibitors of human DNA polymerase kappa; purified Pol kappa, fluorescent DNA synthesis assay, 10 min; Potency, µM (series often up to 107 µM), inactives show at the top dose activity, negative = inhibition, hits mostly inhibitors; 400,000 tested, 0.53% active; AID 588579; further: on the % scale 0 is the no-effect control and ±100 the full control effect
#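 50 nM final substrate added after 15 min RT preincubation of 10 nM Pol kappa with compound; fluorescence read at 0 and 10 min.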
# Pol eta inh – DNA polymerase eta (human) inhibition | Q9Y253 | recombinant Pol eta, fluorescent DNA replication assay | Potency, µM (top dose mostly 114 µM), for the others: at the highest dose activity change, negative = inhibition, usual class: inhibitors | 390,000 tested, 1.2% active | AID 588591; further: on the % scale 0 is the no-effect control and ±100 the full control effect
# Target sequence (Q9Y253 whole entry, looked up): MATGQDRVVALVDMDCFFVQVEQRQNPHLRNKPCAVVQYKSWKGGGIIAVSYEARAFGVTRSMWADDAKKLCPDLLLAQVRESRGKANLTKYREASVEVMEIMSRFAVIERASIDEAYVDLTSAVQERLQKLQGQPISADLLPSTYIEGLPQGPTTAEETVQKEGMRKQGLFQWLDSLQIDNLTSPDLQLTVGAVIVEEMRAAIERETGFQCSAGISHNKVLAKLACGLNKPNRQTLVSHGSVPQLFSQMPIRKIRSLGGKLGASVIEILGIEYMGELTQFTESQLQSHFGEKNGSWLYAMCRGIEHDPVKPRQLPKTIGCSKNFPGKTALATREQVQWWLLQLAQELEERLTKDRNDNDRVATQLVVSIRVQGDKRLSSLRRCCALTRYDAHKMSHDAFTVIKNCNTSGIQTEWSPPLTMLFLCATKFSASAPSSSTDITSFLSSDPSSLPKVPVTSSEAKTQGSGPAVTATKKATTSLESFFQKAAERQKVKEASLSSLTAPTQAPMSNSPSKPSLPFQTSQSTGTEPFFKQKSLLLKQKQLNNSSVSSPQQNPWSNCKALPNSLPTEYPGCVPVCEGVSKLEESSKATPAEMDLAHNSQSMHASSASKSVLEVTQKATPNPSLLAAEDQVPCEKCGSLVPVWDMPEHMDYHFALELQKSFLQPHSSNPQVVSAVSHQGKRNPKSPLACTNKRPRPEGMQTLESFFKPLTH
#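 Pol eta at 10 nM preincubated with compounds 15 min at room temperature; reaction started with fluorescent substrate (50 nM final) and read kinetically at 0 and 10 min.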
# Active calls of the source: *; ? = inconclusive; . = no result given; [ ] = dose if it differs, or a comment. The call rests on the fitted dose curve; in most records, active means well fitted curve in the direction sought with a large enough effect; inconclusive means small, poorly fitted or top-dose-only effect, or another doubt; inactive means no such curve, though single readings can be large; an effect the other way counts as inactive or inconclusive. Potency means the concentration at half of the fitted maximal effect.
SMILES,Pol beta inh,POLI inh,FEN1 inh,WRN inhibitor,Pol kappa inh,Pol eta inh
Cc1ccc(-c2nnc3ccccc3c2C(=O)Nc2ccc(F)cc2)cc1,-19%,1%,3%,.,-11%,-2%
O=S(=O)(Nc1nc2ccccc2s1)c1cc(F)ccc1F,-1%,5%,5%,-6%,-4%,-8%
O=C(Nc1ccccc1)Nc1ncc([N+](=O)[O-])s1,-2%,21%,9%,-3%,-8%,-9%
CC(C)=CC[C@@H](O)C1=CC(=O)c2c(O)ccc(O)c2C1=O,.,.,.,.,0.89µM*,.
O=C(Nc1ccccc1)c1cc(-n2cnnc2)ccc1Cl,2%,10%,-3%,4%,-3%,-5%
CCOC(=O)c1sc(N2N=C(C)C(N=Nc3cccc(C)c3)C2=O)nc1C (stereo unspecified),?,50µM*,-24%,-23%[11.6 µM],89µM*,40µM*
COC(=O)c1ccc(/C=C2\CCn3c2nc2cc(C(=O)O)ccc2c3=O)cc1,7%,?,-2%,-7%[57.1 µM],-3%,-3%
Cc1ccccc1NS(=O)(=O)c1ccc(C(=O)N(C)CC(=O)Nc2ccccc2Br)cc1,.,-15%,-18%,1%,-2%,-14%
CSc1nc(=O)[nH]nc1Sc1ccccc1,.,.,.,-5%[11.6 µM],.,45µM*
O=[N+]([O-])c1ccccc1S(=O)(=O)N1CCSCC1,.,17%,-15%,4%,2%,89µM*
CCN(CC)C(=O)Nc1cnc2ccccc2c1,?,-6%,0%,6%,-2%,3%
COC1(OC)C=CC(=O)C=C1NC(=O)c1ccccc1OC(C)=O,.,10µM*,-4%,.,4%,6%
COc1ccc(NC(=O)c2c(NCc3cccs3)sc3c2CCCC3)cc1,-14%,5%,-23%,.,-10%[60.1 µM],-1%
COc1cc(N=c2ssnc2Cl)cc(OC)c1,-9%,-14%,0%,50µM*,7%,-6%
Cc1ccc(-c2cc(C(=O)Nc3ccc(S(=O)(=O)Nc4nccs4)cc3)c3ccccc3n2)c(C)c1,0%[57.1 µM],?,-13%,-35%,-21%,35µM*
CCOC(=O)c1ccc(NC(=O)CSc2nnc(-c3ccncc3)n2-c2ccccc2)cc1,2.2µM*,-19%,-3%,.,-10%[60.1 µM],0%
CCOc1ccc(Nc2nc3c(S(=O)(=O)c4ccc(CC)cc4)nnn3c3ccc(Cl)cc23)cc1,0%,33%,-2%,.,-35%,?
Cc1ccc(C)c(CN2CCCN(Cc3ccc(F)cc3)S2(=O)=O)c1,-2%,20%,-11%,.,-8%,-4%
CCN(CC)c1ccc(/C=C/c2c(C)cnc3ccccc23)cc1,.,6%,-22%,.,-15%,.
Cc1cc(C)cc(NC(=O)CCCN2C(=O)COc3ccc(C)cc32)c1,?,17%,-14%,.,-16%,.
O=c1cc(-c2ccccc2O)oc2c(O)c(O)ccc12,.,.,.,.,0.89µM*,.
C[n+]1ccc(/C=C/c2cc[n+](C)c3ccccc23)c2ccccc21,.,?,10µM*,.,?,.
COc1ccc(NC(=O)Cn2c(=O)n(CCCCCC(=O)NCc3ccc4c(c3)OCO4)c(=O)c3sccc32)cc1Cl,-25%,-24%,89µM*,.,-21%,1%
COc1cccc(C(=O)Nc2ccc3nc(SCC(=O)N4CCc5ccccc54)sc3c2)c1,-10%,-1%,-4%,.,-1%,-8%
CCCOc1ccc(C(=O)Nc2ccc(S(=O)(=O)Nc3onc(C)c3C)cc2)cc1,-3%,?,-2%,-20%,-20%,-1%
SMILES,Pol beta inh,POLI inh,FEN1 inh,WRN inhibitor,Pol kappa inh,Pol eta inh
Cc1ccc(C)c(N2CCN(C(=O)c3ccc4nc(-c5ccco5)c(-c5ccco5)nc4c3)CC2)c1,-18%,?,-18%,-31%,-12%,-15%
O=c1cc(O)c2c(=O)n(Cc3ccccc3)c3ccccc3c2o1,25µM*,?,?,?,-8%,?
CNc1nc(-c2ccccc2)[n+](-c2ccc(C)cc2)s1,25%[57.1 µM],115%,3%,50µM*,-5%,-22%
N#Cc1c(-n2ncnc2-c2ccc(F)cc2)sc2c1CCCCC2,1%,5%,-11%,.,4%,-20%
COc1ccc(S(=O)(=O)N2CCC(Oc3ccc(-n4cnnn4)cc3)CC2)cc1OC,3%,-6%,-2%,.,-19%,-11%
O=C(O)c1cc(N/N=C/c2ccc3c(c2)OCCO3)ccc1Cl,?,?,3%,-18%[57.1 µM],?,25µM*
C/C=C(\C)C(=O)NCCN1C2=NC[C@@H](Cc3ccccc3)N2C[C@@H]1Cc1ccc(OC)cc1,.,8%,2%,-6%,-3%,-11%
O=C(O)C1(C(=O)O)CCC1.[NH2-].[NH2-].[Pt+2],.,.,.,.,8.9µM*,.
Cc1ccc(-n2nnnc2CNC(=O)c2ccccc2S(C)(=O)=O)cc1C,-22%,-6%,-4%,.,-5%[60.1 µM],-10%
CC(C)(C)n1ncc2c(=O)n(Cc3cc(F)ccc3Cl)cnc21,.,?,-20%,.,-10%,.
CN(C)c1ccc(C=Nc2ccccc2C(N)=O)cc1,-4%,89µM*,6%,-4%,-11%,-3%
CC[n+]1c(/C=C/c2ccc(N(C)C)cc2)ccc2ccccc21,28µM*,-23%,50µM*,?,-36%,?
COC(=O)c1ccc(OC(=O)c2cccnc2SC)cc1,15%,30%,14%,13%[57.1 µM],-5%,-4%
O=C1/C(=C/c2ccc(Br)cc2)Oc2cc(O)ccc21,14µM*,39%,0%,7%,-3%,-24%
COc1cccc(CNC(=O)c2ccc3c(=O)n4nc(Nc5ccccc5)sc4nc3c2)c1,-18%,11%,1%,.,1%[60.1 µM],?
O=C(N/N=C\C=C\c1ccc(Br)cc1)c1ccc2c(c1)OCO2,35µM*,?,0%,-17%,-13%,-18%
Cc1cc2c(c(=O)n1-c1ccccc1)C1O[C@](c3ccsc3)(Cc3ccccc31)O2,5µM*,.,.,.,.,.
Cc1ccc(-c2ccc(/C=C3/NC(=O)NC3=O)o2)cc1[N+](=O)[O-],-4%,50µM*,-21%,-29%,?,?

# From PubChem
